Residue numbers refer to the chain shown, from its start.
What was measured:
Assay in all cases: protein-binding microarray (PBM); PBM: ~300 nM protein, 6 mM HEPES pH 7.8, 80 mM KCl, 0.5 mM EDTA, 0.5 mM EGTA, 6% glycerol, 35 ng/ul poly-dIdC, 1% milk, 1 h, room temperature; Ap Aiptasia and Nv Nematostella (sea anemones) / Co Capsaspora / Aq Amphimedon (sponge) / Dm Drosophila / Hu human; RHD is the Rel homology domain; high values mean tight binding
Conditions in all cases: dsDNA, one strand shown
GST-Ap-NF-kB RHD = target: T1, GST-Ap-NF-kB RHD (Exaiptasia pallida (Aiptasia), UniProt A0A913YAJ5 2-422)
T1 sequence: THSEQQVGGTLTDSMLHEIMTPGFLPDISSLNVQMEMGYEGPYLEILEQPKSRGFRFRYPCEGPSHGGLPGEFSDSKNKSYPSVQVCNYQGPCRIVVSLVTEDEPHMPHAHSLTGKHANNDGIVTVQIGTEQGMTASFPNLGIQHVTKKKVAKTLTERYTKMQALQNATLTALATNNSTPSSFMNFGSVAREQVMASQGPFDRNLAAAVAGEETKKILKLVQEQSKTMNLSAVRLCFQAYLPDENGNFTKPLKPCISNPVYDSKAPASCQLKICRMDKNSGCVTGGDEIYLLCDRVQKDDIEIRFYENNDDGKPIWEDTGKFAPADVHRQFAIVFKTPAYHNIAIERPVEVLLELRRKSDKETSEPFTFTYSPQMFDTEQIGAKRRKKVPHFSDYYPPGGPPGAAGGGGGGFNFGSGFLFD

[1] = target: T2, GST-Nv-NF-kB (Cys allele) (Nematostella vectensis, UniProt E5G601 2-411)
T2 sequence: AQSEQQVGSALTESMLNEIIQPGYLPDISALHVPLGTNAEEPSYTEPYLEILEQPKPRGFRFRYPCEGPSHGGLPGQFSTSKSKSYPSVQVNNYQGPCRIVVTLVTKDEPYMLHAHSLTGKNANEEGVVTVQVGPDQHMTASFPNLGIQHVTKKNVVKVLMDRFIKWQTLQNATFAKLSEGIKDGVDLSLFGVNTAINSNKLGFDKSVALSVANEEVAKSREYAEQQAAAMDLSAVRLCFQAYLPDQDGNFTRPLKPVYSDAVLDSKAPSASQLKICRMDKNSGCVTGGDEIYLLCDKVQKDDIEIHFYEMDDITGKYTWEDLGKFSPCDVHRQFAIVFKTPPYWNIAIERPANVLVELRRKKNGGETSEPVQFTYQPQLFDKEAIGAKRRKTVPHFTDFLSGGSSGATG

[2] = target: T3, GST-Nv-NF-kB (Ser allele) (Nematostella vectensis, UniProt A7UNT2 2-411)
T3 sequence: T2 sequence with Q21R, C66S, S207N, E215Q, V217A, E225K, A268E, D399E

GST-Co-NF-kB = target: T4, GST-Co-NF-kB (Capsaspora owczarzaki, UniProt F1ARL5 200-546)
T4 sequence: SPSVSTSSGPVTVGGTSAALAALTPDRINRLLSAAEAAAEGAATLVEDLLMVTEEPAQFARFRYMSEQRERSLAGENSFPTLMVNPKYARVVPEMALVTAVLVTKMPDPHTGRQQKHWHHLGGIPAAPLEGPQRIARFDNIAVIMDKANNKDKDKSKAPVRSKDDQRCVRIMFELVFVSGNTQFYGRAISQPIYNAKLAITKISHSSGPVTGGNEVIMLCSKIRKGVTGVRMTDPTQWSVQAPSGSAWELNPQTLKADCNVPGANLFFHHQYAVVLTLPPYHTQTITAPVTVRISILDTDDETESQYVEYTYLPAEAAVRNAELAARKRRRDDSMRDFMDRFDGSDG

GST-Dm-Relish = target: T5, GST-Dm-Relish (Drosophila melanogaster, UniProt Q94527 99-473)
T5 sequence: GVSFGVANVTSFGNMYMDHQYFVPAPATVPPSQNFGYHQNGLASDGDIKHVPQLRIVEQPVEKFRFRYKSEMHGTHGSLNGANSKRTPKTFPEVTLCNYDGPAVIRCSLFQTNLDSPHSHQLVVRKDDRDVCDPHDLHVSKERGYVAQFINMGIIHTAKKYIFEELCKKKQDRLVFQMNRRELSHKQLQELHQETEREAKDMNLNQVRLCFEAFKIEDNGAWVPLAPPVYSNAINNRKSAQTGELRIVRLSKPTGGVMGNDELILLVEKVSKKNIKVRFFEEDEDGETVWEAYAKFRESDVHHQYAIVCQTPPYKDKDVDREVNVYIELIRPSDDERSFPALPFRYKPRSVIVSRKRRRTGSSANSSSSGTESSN

GST-Aq-NF-kB = target: T6, GST-Aq-NF-kB (Amphimedon queenslandica, UniProt A9Y5G7 2-389)
T6 sequence: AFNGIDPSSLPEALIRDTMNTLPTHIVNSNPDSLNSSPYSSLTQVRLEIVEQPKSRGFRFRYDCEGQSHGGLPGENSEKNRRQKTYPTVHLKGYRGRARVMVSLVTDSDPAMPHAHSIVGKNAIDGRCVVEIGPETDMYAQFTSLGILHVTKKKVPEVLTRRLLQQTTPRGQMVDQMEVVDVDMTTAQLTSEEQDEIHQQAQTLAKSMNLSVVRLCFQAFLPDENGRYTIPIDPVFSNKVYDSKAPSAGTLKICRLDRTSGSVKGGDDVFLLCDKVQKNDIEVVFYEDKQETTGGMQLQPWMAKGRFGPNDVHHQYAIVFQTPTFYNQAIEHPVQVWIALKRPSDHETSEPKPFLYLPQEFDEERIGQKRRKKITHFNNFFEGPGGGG

GST-Hu-p50 = GST-Hu-p50 (Homo sapiens, UniProt P19838 7-356)
GST-Hu-p50, sequence (P19838 7-356): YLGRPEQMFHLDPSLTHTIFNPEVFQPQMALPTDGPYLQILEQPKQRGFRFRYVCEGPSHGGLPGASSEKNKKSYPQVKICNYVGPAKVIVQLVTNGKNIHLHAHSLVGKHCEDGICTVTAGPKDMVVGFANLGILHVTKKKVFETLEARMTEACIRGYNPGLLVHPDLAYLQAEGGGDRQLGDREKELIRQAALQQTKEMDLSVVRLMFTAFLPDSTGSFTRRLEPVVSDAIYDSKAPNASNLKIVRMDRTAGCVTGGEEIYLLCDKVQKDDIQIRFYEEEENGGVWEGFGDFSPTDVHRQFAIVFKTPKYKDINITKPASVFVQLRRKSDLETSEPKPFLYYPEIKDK

Sequence: CCGATTAACATCAACAAATCCCCTGATGTTAATCGGGTCTTGATTCGCTTGACGCTGCTG
- binding signal (GST-Ap-NF-kB RHD): 7.43 z-score
- binding signal [1]: 7.95 z-score
- binding signal [2]: 10.9 z-score
- binding signal (GST-Co-NF-kB): 4.14 z-score
- binding signal (GST-Dm-Relish): 6.61 z-score
- binding signal (GST-Aq-NF-kB): 5.53 z-score
- binding signal (GST-Hu-p50): 7.22 z-score

Sequence: CCGATTAACATCAAGGGGGTTTATGATGTTAATCGGGTCTTGATTCGCTTGACGCTGCTG
- binding signal (GST-Ap-NF-kB RHD): 7.31 z-score
- binding signal [1]: 6.46 z-score
- binding signal [2]: 7.73 z-score
- binding signal (GST-Co-NF-kB): 2.54 z-score
- binding signal (GST-Dm-Relish): 8.75 z-score
- binding signal (GST-Aq-NF-kB): 6.24 z-score
- binding signal (GST-Hu-p50): 7.21 z-score

Sequence: CCGATTAACATCAGGGAAAATTATGATGTTAATCGGGTCTTGATTCGCTTGACGCTGCTG
- binding signal (GST-Ap-NF-kB RHD): 5.47 z-score
- binding signal [1]: 7.77 z-score
- binding signal [2]: 8.46 z-score
- binding signal (GST-Co-NF-kB): 6.45 z-score
- binding signal (GST-Dm-Relish): 2.28 z-score
- binding signal (GST-Aq-NF-kB): 6.77 z-score
- binding signal (GST-Hu-p50): 5.34 z-score

Sequence: CCGATTAACATCACCCCTTCCCCTGATGTTAATCGGGTCTTGATTCGCTTGACGCTGCTG
- binding signal (GST-Ap-NF-kB RHD): 4.7 z-score
- binding signal [1]: 3.88 z-score
- binding signal [2]: 4.86 z-score
- binding signal (GST-Co-NF-kB): 5.6 z-score
- binding signal (GST-Dm-Relish): 2.5 z-score
- binding signal (GST-Aq-NF-kB): 3.85 z-score
- binding signal (GST-Hu-p50): 3.3 z-score

Sequence: CCGATTAACATCAGGGGTTTCTATGATGTTAATCGGGTCTTGATTCGCTTGACGCTGCTG
- binding signal (GST-Ap-NF-kB RHD): 5.36 z-score
- binding signal [1]: 4.73 z-score
- binding signal [2]: 4.67 z-score
- binding signal (GST-Co-NF-kB): 1.76 z-score
- binding signal (GST-Dm-Relish): 5.29 z-score
- binding signal (GST-Aq-NF-kB): 4.5 z-score
- binding signal (GST-Hu-p50): 5.3 z-score

Sequence: CCGATTAACATCAAGGGGGATTATGATGTTAATCGGGTCTTGATTCGCTTGACGCTGCTG
- binding signal (GST-Ap-NF-kB RHD): 8.36 z-score
- binding signal [1]: 7.48 z-score
- binding signal [2]: 8.59 z-score
- binding signal (GST-Co-NF-kB): 4.73 z-score
- binding signal (GST-Dm-Relish): 6.5 z-score
- binding signal (GST-Aq-NF-kB): 6.85 z-score
- binding signal (GST-Hu-p50): 7.48 z-score

Sequence: CCGATTAACATCAGGGAAGAACCTGATGTTAATCGGGTCTTGATTCGCTTGACGCTGCTG
- binding signal (GST-Ap-NF-kB RHD): 2.43 z-score
- binding signal [1]: 3.52 z-score
- binding signal [2]: 3.35 z-score
- binding signal (GST-Co-NF-kB): 1.42 z-score
- binding signal (GST-Dm-Relish): 8.73 z-score
- binding signal (GST-Aq-NF-kB): 5.54 z-score
- binding signal (GST-Hu-p50): 2.83 z-score

Sequence: CCGATTAACATCAAAACCTCCCCTGATGTTAATCGGGTCTTGATTCGCTTGACGCTGCTG
- binding signal (GST-Ap-NF-kB RHD): 5.96 z-score
- binding signal [1]: 5.34 z-score
- binding signal [2]: 7 z-score
- binding signal (GST-Co-NF-kB): 6.47 z-score
- binding signal (GST-Dm-Relish): 3.36 z-score
- binding signal (GST-Aq-NF-kB): 4.96 z-score
- binding signal (GST-Hu-p50): 4.55 z-score

Sequence: CCGATTAACATCAGGGAGGGAAATGATGTTAATCGGGTCTTGATTCGCTTGACGCTGCTG
- binding signal (GST-Ap-NF-kB RHD): 2.6 z-score
- binding signal [1]: 4.76 z-score
- binding signal [2]: 3.78 z-score
- binding signal (GST-Co-NF-kB): 3.79 z-score
- binding signal (GST-Dm-Relish): 1.23 z-score
- binding signal (GST-Aq-NF-kB): 3.72 z-score
- binding signal (GST-Hu-p50): 2.8 z-score

Sequence: CCGATTAACATCAGACTTCCCCCTGATGTTAATCGGGTCTTGATTCGCTTGACGCTGCTG
- binding signal (GST-Ap-NF-kB RHD): 7.28 z-score
- binding signal [1]: 7.38 z-score
- binding signal [2]: 7.81 z-score
- binding signal (GST-Co-NF-kB): 7.84 z-score
- binding signal (GST-Dm-Relish): 7.18 z-score
- binding signal (GST-Aq-NF-kB): 6.8 z-score
- binding signal (GST-Hu-p50): 6.2 z-score

Sequence: CCGATTAACATCAAGATTTCCCATGATGTTAATCGGGTCTTGATTCGCTTGACGCTGCTG
- binding signal (GST-Ap-NF-kB RHD): 2.43 z-score
- binding signal [1]: 4.42 z-score
- binding signal [2]: 4.61 z-score
- binding signal (GST-Co-NF-kB): 4.11 z-score
- binding signal (GST-Dm-Relish): 2.29 z-score
- binding signal (GST-Aq-NF-kB): 3.35 z-score
- binding signal (GST-Hu-p50): 3.33 z-score

Sequence: CCGATTAACATCAAAAGGGAATTTGATGTTAATCGGGTCTTGATTCGCTTGACGCTGCTG
- binding signal (GST-Ap-NF-kB RHD): 3.2 z-score
- binding signal [1]: 6.76 z-score
- binding signal [2]: 7.17 z-score
- binding signal (GST-Co-NF-kB): 1.41 z-score
- binding signal (GST-Dm-Relish): 4.25 z-score
- binding signal (GST-Aq-NF-kB): 4.96 z-score
- binding signal (GST-Hu-p50): 5.13 z-score
